An excerpt weighted towards active compounds, which were near 2.3% of everything screened.
Abeta yeast res = restores growth of yeast expressing A-beta42 peptide; yeast expressing A-beta42, growth rescue, OD600, 48 h; response scale: 0% DMSO, 100% iron-clioquinol control; Potency, µM (doses to about 46.1 µM), most hits filed as activators; 410,000 tested, 0.063% active; also: nearly all actives have a fitted effect of over 55% in size
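Growth rescue measured by 600 nm absorbance after 48 h yeast culture at 30 C with compound. Values normalized between DMSO and an equimolar ferric chloride plus clioquinol control.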
BCR signal inh = chronic active BCR signaling inhibition; AID 493014; ABC-DLBCL IkBa-CBG/CBR reporter, luminescence ratio, 4 h; Potency, µM (highest dose often 46.1 µM), actives largely listed as inhibitors; 340,000 tested, 0.05% active; active = well fitted inhibition curve with a large enough effect in the signal ratio, with a control signal flat, not every such curve was filed as active; inconclusive = small, poorly fitted or top-dose-only effect, or effect the other way, or a change in a side signal; the % refers to the signal ratio
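Compounds up to 46 uM were incubated four hours with TMD8 cells whose green CBG68 luciferase is fused to IkappaBalpha; red CBR luminescence normalised the signal, and concentration-effect curves were fitted to fusion, red and ratio data.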
TDP-43 yeast inh = rescues yeast growth from TDP-43 toxicity; Potency, µM (titrated, usually from 46.1 µM), usual class: activators; TDP-43 expressing yeast growth rescue, BacTiter-Glo, 24 h; 410,000 tested, 1.8% active; AID 652104; also: nearly all actives have a fitted effect of over 50% in size
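Growth rescue of TDP-43-toxic yeast measured as ATP luminescence (BacTiter-Glo). Cells grown to mid-log in raffinose, induced in galactose at OD600=0.02, exposed to compound 24 hr at 30 deg C.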
uPA generation = blocks generation of uPA at the cell surface | 330,000 tested, 0.31% active | AID 540303 | Potency, µM (series often up to 38.3 µM), actives largely listed as inhibitors | cell surface uPA generation assay, qHTS; active = well fitted inhibition curve with a large enough effect; inconclusive = small, poorly fitted or top-dose-only effect; inactive = no such curve, though single readings can be large or run the other way; tested in mouse RAW 264.7 cells; also: nearly all actives have a fitted effect of over 55% in size
aSyn yeast inh = inhibitors of alpha-synuclein toxicity in yeast | Yeast expressing alpha-synuclein, growth rescue, BacTiter-Glo, 24 h | Potency, µM (highest dose often 46.1 µM), actives largely listed as activators | 370,000 tested, 0.14% active | AID 652106; also: nearly all actives have a fitted effect of over 65% in size
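Galactose-induced alpha-syn yeast (OD600=0.02, raffinose-pregrown) + pinned cpd, 24 hr, 30 deg C; growth by BacTiter-Glo luminescence. Growth restoration scores as activation.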
FUS suppressor = FUS proteinopathy suppression in yeast | S. cerevisiae FUS-expressing, growth rescue, OD600, 24 h | Potency, µM (top dose mostly 76.6 µM), usual class: activators | 390,000 tested, 0.24% active; also: nearly all actives have a fitted effect of over 55% in size
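Cultures pregrown in 2.5% raffinose medium are shifted to minimal medium containing 2% galactose to express toxic FUS. Compounds are tested at several concentrations. After 24hr at 30C, growth is quantified at 600 nm absorbance.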
Each line names hits and unclear results; the compound was inactive in the other large screens; ! = a repeat was not active. Unless noted, calls follow the shape of the dose curve; as a rule, active = well fitted curve in the direction sought with a large enough effect; inconclusive = small, poorly fitted or top-dose-only effect, or another doubt; inactive = no such curve, though single readings can be large; an effect the other way counts as inactive or inconclusive.

Cc1nn(-c2ccccc2)nc1C(=O)Nc1ccc2[nH]ncc2c1	none
COc1cc2ccccc2cc1C(=O)N1CCN(c2nc3c(F)cccc3s2)CC1	TDP-43 yeast inh 11.2µM (no result: uPA generation, aSyn yeast inh)
O=C(Nc1cccnc1)c1ccccc1O	BCR signal inh inconclusive
Cc1ccc(Nc2c(-c3ccccn3)nc3ccc(C)cn23)cc1	Abeta yeast res inconclusive, uPA generation 6.31µM
Cc1ccc(C(=O)c2cc([N+](=O)[O-])ccc2N2CCCCC2)cc1	Abeta yeast res inconclusive, BCR signal inh 23µM
Nc1ccc(C2CCCc3nonc32)c2nonc12 (stereo unspecified)	TDP-43 yeast inh 22.4µM
CCc1ccc(CN(C)C(=O)c2cc(COc3cc(C)c(Cl)c(C)c3)on2)nc1	BCR signal inh inconclusive, TDP-43 yeast inh 20µM, aSyn yeast inh inconclusive, FUS suppressor inconclusive
OC(c1ccc(F)c(F)c1)c1nc(-c2ccc3c(c2)OCO3)cs1 (stereo unspecified)	TDP-43 yeast inh 22.4µM, aSyn yeast inh inconclusive (no result: BCR signal inh, uPA generation)
O=C(CSc1nnc(COc2ccccc2Cl)o1)NC(=O)NC1CCCC1	aSyn yeast inh 17.8µM, FUS suppressor inconclusive
COc1ccc(Br)cc1CN1C(=O)NC2(CCCCCC2)C1=O	none
COc1ccc(O)cc1	uPA generation 6.31µM
O=C(NC(=S)N1CCOCC1)c1ccc([N+](=O)[O-])cc1	BCR signal inh 23.1µM (no result: FUS suppressor)
Cn1c(CNC(=O)CNC(=O)Cc2ccc(Cl)cc2)cc(=O)n(C)c1=O	none
O=C1c2ccccc2-c2cc(Br)ccc2NC1O (stereo unspecified)	TDP-43 yeast inh inconclusive, aSyn yeast inh 22.4µM (no result: BCR signal inh, uPA generation)
CC(C)C[C@@H](COCc1ccc(Cl)cc1)N1CCN(C(=O)c2ccc(C(F)(F)F)cc2)CCC1=O	aSyn yeast inh inconclusive, FUS suppressor inconclusive (no result: BCR signal inh, uPA generation)
O=C(NCCCCCCNC(=O)OCCO)OCCO	none
COCCCNC(=O)C[C@H]1C[C@@]2(C(=O)OC)C(=C[C@H](C(C)C)O[C@@H]2C2CC2)N(Cc2ccc(Cl)cc2Cl)C1=O	FUS suppressor 28.2µM (no result: Abeta yeast res, BCR signal inh, TDP-43 yeast inh, uPA generation, aSyn yeast inh)
CC1CCCN(C(=O)CSc2nnc(-c3cccs3)o2)C1 (stereo unspecified)	none
COc1ccccc1N1CCN(C(=O)c2cc3c(s2)-c2ccccc2OC3)CC1	TDP-43 yeast inh 11µM!, FUS suppressor inconclusive
S=C(NCCc1ccc(Cl)cc1)NC1CCCCC1	Abeta yeast res inconclusive, BCR signal inh inconclusive
Cc1cccc(COCC(Cc2ccccc2)N2CCN(C(=O)c3cccc(Cl)c3)CCC2=O)c1 (stereo unspecified)	uPA generation inconclusive, aSyn yeast inh inconclusive, FUS suppressor inconclusive
CS(=O)(=O)Nc1ccc(C(=O)NCCSC2CCCCC2)cc1	none (no result: uPA generation)
CCCC(=O)OC12CCCN(C1)/C(=C/c1ccccc1)C2 (stereo unspecified)	none (no result: Abeta yeast res, BCR signal inh, TDP-43 yeast inh, uPA generation, aSyn yeast inh)
O=C(N[C@H]1CC1c1ccccc1)c1ccc([N+](=O)[O-])cc1 (stereo partly specified)	BCR signal inh inconclusive
O=S(=O)(NCC(c1cccs1)S(=O)(=O)c1ccccc1)c1ccc(F)cc1 (stereo unspecified)	BCR signal inh inconclusive, TDP-43 yeast inh 3.5µM (no result: uPA generation, aSyn yeast inh)
Cc1cccc(CNC(=O)Cc2csc3ccccc23)c1	TDP-43 yeast inh inconclusive, aSyn yeast inh 20µM (no result: BCR signal inh, uPA generation)
Cc1ccc(C(=O)Nc2nccc(-c3cccs3)n2)cc1	BCR signal inh inconclusive, TDP-43 yeast inh 13µM
O=C(CC1C(=O)N(c2ccccc2)C(=O)N1CCc1cccs1)Nc1ccc(Cl)cc1 (stereo unspecified)	FUS suppressor inconclusive (no result: BCR signal inh, uPA generation, aSyn yeast inh)
COC(=O)c1ccc(NC(=O)COc2ccc3c(c2)OCO3)cc1	none
CCCCc1c(-c2cccc(Br)c2)ncn1CCc1ccccc1OC	TDP-43 yeast inh 25µM (no result: BCR signal inh, uPA generation)
Cc1ccc(Sc2ccc(N)cc2C#N)cc1	TDP-43 yeast inh 22.4µM (no result: BCR signal inh, FUS suppressor)
CC1CCN(Cc2ccc(-c3nnn(CC(=O)Nc4ccccc4Cl)n3)cc2)CC1	none
COc1ccc(S(=O)(=O)N2CCOC23CCN(C(=O)c2c(F)cccc2Cl)CC3)cc1	Abeta yeast res inconclusive, BCR signal inh inconclusive, TDP-43 yeast inh 17.8µM
CCOc1ccc2nc3c(cc2c1)CN(CCOC)C(=NC)S3	none
COc1ccc(/C=C(\C#N)c2nc3ccccc3n2C)c(OC)c1	TDP-43 yeast inh 20µM (no result: BCR signal inh, uPA generation, aSyn yeast inh)
Cc1cc(C)n(-c2nc(NC(C)(C)C)nc(NC(C)(C)C)n2)n1	Abeta yeast res inconclusive
COC1=Cc2c(ccc3ccc(=O)oc23)OC1(C)C	BCR signal inh inconclusive, TDP-43 yeast inh 12.6µM (no result: aSyn yeast inh)
COc1ccc(-c2nn3c(-c4ccc(F)cc4)nnc3s2)cc1	BCR signal inh inconclusive
Cc1nc(N2CCOCC2)nc(N2CCC(C)CC2)c1[N+](=O)[O-]	TDP-43 yeast inh inconclusive
CCCCN(CCCC)S(=O)(=O)c1ccc(NC(=O)c2cccs2)cc1	BCR signal inh inconclusive, FUS suppressor 2µM (no result: uPA generation)
Cc1ccc(CSc2nnc(-c3ccccn3)n2Cc2cccs2)cc1	TDP-43 yeast inh 35.5µM, FUS suppressor inconclusive (no result: BCR signal inh, uPA generation)
COc1ccccc1NC(=O)c1ccc(-c2nn(C)c(=O)c3ccccc23)cc1	none
COc1ccc(CC(=O)OCC(=O)N2CCN(S(=O)(=O)c3ccc(C)cc3C)CC2)cc1OC	none
COc1ccc(/C=C/C(=O)c2cc(F)ccc2OC(=O)c2ccc(OC)c(OC)c2)cc1OC	BCR signal inh inconclusive, TDP-43 yeast inh inconclusive, FUS suppressor inconclusive
CC(=O)NC(c1ccc(F)c(F)c1)c1nc(-c2ccc3c(c2)OCO3)cs1 (stereo unspecified)	none (no result: BCR signal inh, uPA generation)
Cc1cc2c(cc1S(N)(=O)=O)S(=O)(=O)CCC2	none
COc1ccc(/C=c2\s/c(=C\C(=O)C(C)(C)C)[nH]c2=O)cc1O	BCR signal inh inconclusive, uPA generation inconclusive
C/C(=N\NC(=O)c1cc2ccccc2cc1O)c1ccccn1	Abeta yeast res inconclusive, aSyn yeast inh 10µM
O=C(NCc1ccco1)c1ccc(-c2ccc(F)c(F)c2)c2ccoc12	TDP-43 yeast inh 20µM (no result: BCR signal inh, uPA generation)
Cc1cc(C)n(-c2nc(Nc3ccccc3C(F)(F)F)nc(-n3nc(C)cc3C)n2)n1	BCR signal inh inconclusive, TDP-43 yeast inh 20µM, aSyn yeast inh inconclusive, FUS suppressor inconclusive
O=C(Oc1cccc2ccccc12)c1ccco1	none (no result: uPA generation)
Cc1cc(NC(=O)/C=C\C(=O)O)c([N+](=O)[O-])cc1C	TDP-43 yeast inh 22µM
CCC(=O)Nc1c(-c2ccc(C)cc2)c(=O)c2ccccc2n1C	none
Clc1ccc(CSc2nnc(-c3ccccn3)n2Cc2cccs2)cc1Cl	TDP-43 yeast inh inconclusive, FUS suppressor inconclusive (no result: BCR signal inh, uPA generation)
CC(=O)c1cccc(NC(=O)N(c2ccccc2)c2ccccc2)c1	TDP-43 yeast inh 16µM
CCOC(=O)N1C2C=CC(C2)N1C(=O)OCC	none (no result: BCR signal inh)
COc1ccccc1N1CCN(C(=O)c2cc3c(s2)CCCCC3)CC1	TDP-43 yeast inh 22µM
CN1CCc2nc3sc(C(=O)Nc4ccccc4OC(F)(F)F)c(N)c3cc2C1	BCR signal inh inconclusive, TDP-43 yeast inh 18µM, FUS suppressor inconclusive (no result: uPA generation, aSyn yeast inh)
CCC(=O)c1ccc(OCC(=O)Nc2nc(-c3cccnc3)cs2)cc1	none

Bioassay records (PubChem)
